# Bioassay records as filed in PubChem.
# CF NFkB inh – cystic fibrosis NF-kB activation inhibition; KKLEB NF-kB-GFP reporter, PAF-induced, GFP fluorescence overnight; actives 0.86% (n = 360,000); inhibition, % at 5 µM;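 active = at least 50% inhibition at 5 µM, scaled per plate between neutral and stimulator controls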;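 also: PAF is a Pseudomonas aeruginosa culture filtrate used as stimulus; plate controls were PAF-stimulated DMSO wells for no effect and unstimulated DMSO wells for full effect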
# EWS-Fli block – EWS/Fli transcriptional activity inhibition | A673 NR0B1-luciferase reporter, viability-normalised | inhibition, % at 12.6 µM | actives 0.67% (n = 350,000);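 active = mean inhibition of at least 50% after viability correction, with every replicate also passing that limit; inconclusive = mean reaches 50% but only one of two replicates passes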;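 also: firefly luciferase signal divided by Alamar Blue viability fluorescence both relative to DMSO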
# KKLEB cytotox – CF airway cell cytotoxicity counter-screen; activity change (cytotoxicity), % at 5 µM; actives 0.36% (n = 360,000); KKLEB CF airway cells viability, ATPlite luminescence, overnight; hits give low values; cells stimulated with P. aeruginosa culture filtrate;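 active = corrected activity change at or below -50% at 5 µM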
# HIF-2a block – HIF-2a inhibition; 786-0 RCC cells HIF-2a reporter, luciferase luminescence, overnight; inhibition, % at 18.8 µM; actives 0.72% (n = 360,000); AID 624352;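 active = inhibition of the luminescence signal of 40% or more relative to plate controls, in a single-dose primary screen at 18.75 µM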
# PAX8 reporter – inhibitors of PAX8 transcriptional activity in RMG-I cells | RMG-I TPO-luciferase reporter, SteadyGlo, 24 h | inhibition, % at 12.6 µM | actives 1.2% (n = 360,000);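 active = mean replicate inhibition at least 60% with every replicate also reaching 60%; inconclusive = only one of the two criteria is met; inactive = mean below 60% and not all replicates reaching 60%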;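 also: luciferase light reporting Pax8 driven TPO promoter activity; plate controls were median of neutral control wells for no effect and mitoxantrone controls for full effect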
# Numbers without * were called inactive; ? = inconclusive; · = no result given; ! = not active in a repeat. This is a sample that favours compounds with a hit; in the whole collection about 2.1% have one here.
SMILES,CF NFkB inh,EWS-Fli block,KKLEB cytotox,HIF-2a block,PAX8 reporter
C[C@@H]1CN([C@@H](C)CO)C(=O)c2cc(C#Cc3ccncc3)cnc2O[C@H]1CN(C)CC1CCCC1,·,-6,·,·,-2
O=[N+]([O-])c1cc(S(=O)(=O)N2CCCC2)ccc1O,-11,·,4,19,-2
Cc1cc(C)c2nc(C)cc(Nc3ccc(C(=O)NCCO)cc3)c2c1,-21,7,-2,15,5
COC(=O)CSc1nc(N)c2c3c(sc2n1)C(c1ccccc1)SC(c1ccccc1)C3 (stereo unspecified),-44,·,14,88*,·
O=C(CN(c1ccc(Cl)cc1)S(=O)(=O)c1ccc(Cl)c([N+](=O)[O-])c1)NCCc1ccccc1,-9,22,-1,7,79*
Cc1ccc(S(=O)(=O)Nc2ccc3c(c2)C(=O)N([C@@H](C)CO)C[C@@H](C)[C@@H](CN(C)C)OCCCC[C@H](C)O3)cc1,·,-7,·,·,87*
CCc1cc(-c2n[nH]c(C)c2-c2nc3ccccc3n2C)c(O)cc1O,9,-18,-13,20,120*
CC(C)(C)c1ccc(OCC(=O)NNC(=S)NC(=O)c2ccco2)c(Br)c1,58*,·,-78*,5,-7
CC(C)(C)c1ccc(SC2=C[C@@]3(O)CC[C@@H](O)[C@@](Sc4ccc(C(C)(C)C)cc4)(C2=O)[C@H]3O)cc1,·,31,·,-77,85*
Cc1ccc2c(c1)c(C1=c3ccccc3=NC1=O)c(O)n2C,53*,64*,-15,42*,7
Nc1nc(Nc2ccccc2)nc2ccccc12,-5,·,-22,-143,-68
CCC(=O)NC(c1ccco1)c1cc(Cl)c2cccnc2c1O (stereo unspecified),31,19,-3,1,85*
CCCN(C)C[C@H]1Oc2cc(-c3ccccc3OC)ccc2S(=O)(=O)N([C@H](C)CO)C[C@H]1C,·,9,·,·,·
C[C@@H]1CN([C@H](C)CO)C(=O)c2cc(NC(=O)Nc3ccc(C(F)(F)F)cc3)ccc2O[C@@H](C)CCCCO[C@H]1CN(C)S(=O)(=O)c1ccc(F)cc1,·,-6,·,·,78*
O=C(O)c1cccc(NS(=O)(=O)c2ccc3c(c2)C(=O)c2ccccc2C3=O)c1,6,3,5,2,-10
CCCC(=O)N1CC2(C1)CN(C(C)=O)[C@H](CO)c1c2c2ccc(OC)cc2n1C,·,-6,·,·,-12
COc1ccc(OC)c(C(=O)/C=C/c2cccnc2)c1,23,32,-14,39,72*
CCN1CCN(Cc2ccc(NC(=O)c3ccc(C)c(NC(=O)c4cccc(-c5cn[nH]c(=O)c5)c4)c3)cc2C(F)(F)F)CC1,72*,·,-6,24,·
CSc1ccc(C2NN=C(c3ccccc3)S2)cc1 (stereo unspecified),-11,44,-61*,-85,-5
O=C1N[C@@H](Cc2c[nH]c3ccccc23)COC(=O)[C@@H](Cc2ccc(F)cc2)CC/C=C/C[C@@H]1CC(=O)N(CCO)Cc1ccccc1,7,10,22,-23,75*
Cc1csc(N=Nc2ccc(N(C)C)cc2)[n+]1[O-],-22,-14,-10,5,68*
C[C@@H](NC(=O)c1nc[nH]c1C(=O)N[C@@H](Cc1ccccc1)C(=O)OC(C)(C)C)c1ccccc1,3,0,-7,37,95*
Cc1noc(C)c1NC(=O)Nc1cccc2c1O[C@@H](CN(C)C(=O)NC1CCCCC1)[C@@H](C)CN([C@H](C)CO)C2=O,·,-10,·,·,·
O=C(Cn1ncc2c1-c1ccccc1OC2)N1CCN(Cc2ccccc2)CC1,6,13,-4,13,12
Cc1ccc(S(=O)(=O)N2C[C@@H]3O[C@@H](CNS(=O)(=O)c4ccccc4C)CC[C@@H]32)cc1,·,-4,·,·,·
SMILES,CF NFkB inh,EWS-Fli block,KKLEB cytotox,HIF-2a block,PAX8 reporter
COc1ccc(-c2nc(N)n(C(=O)Cc3ccccc3)n2)cc1,1,·,2,-4,8
C[C@H](CO)N1C[C@H](C)[C@H](CN(C)CC2CCCCC2)OCCCC[C@H](C)Oc2ccc(NC(=O)Nc3ccccc3)cc2C1=O,·,22,·,·,97*
Cc1ccc(NC(=O)CCC(=O)c2cccs2)nc1,-17,-29,14,-98,-31
C[C@H]1CN([C@@H](C)CO)C(=O)Cc2cc(N(C)C)ccc2O[C@@H]1CN(C)S(=O)(=O)c1cccs1,·,2,·,·,-1
CCN(CC)S(=O)(=O)c1cc(NC(=O)C2CCN(c3ncnc4sc(C)c(C)c34)CC2)ccc1Cl,26,33,-18,21,72*
Cc1c(CCOC(=O)CC23CC4CC(CC(C4)C2)C3)sc[n+]1Cc1ccccc1,0,·,-17,3,52
Nc1nc(=S)c2[nH]c(=S)[nH]c2[nH]1,8,0,4,9,11
O=C(O)c1cc2ccccc2c(N=Nc2cccnc2)c1O,18,·,-12,73*,·
NC(=S)NN=C1CSSC1,70*,·,3,-1,·
O=C(COC(=O)c1ccco1)Nc1cccc(S(=O)(=O)N2CCOCC2)c1,4,3,6,5,92*
O=C(C[C@H]1C[C@H]2c3cc(NC(=O)c4ccc5c(c4)OCO5)ccc3O[C@H]2[C@H](CO)O1)NCC(F)(F)F,·,-11,·,·,-20
O=C(CCCN1C(=O)/C(=C/c2ccccc2Cl)SC1=S)NNC(=O)c1cccnc1,-3,36,-6,84*,15
C[C@H]1CN([C@@H](C)CO)S(=O)(=O)c2ccc(-c3cccc(C#N)c3)cc2O[C@H]1CN(C)Cc1cccc(F)c1,·,21,·,·,11
COc1ccc(C(=O)C(CN2CCOCC2)c2ccccc2)cc1 (stereo unspecified),54*,3,-61*,-20,·
Nc1ncnc2c1ncn2C1O[C@H](CO)[C@@H](O)[C@@H]1O (stereo partly specified),-3,9,-46,15,-7
C[C@H]1CN([C@@H](C)CO)C(=O)Cc2cc(NC(=O)CCC(F)(F)F)ccc2O[C@H]1CN(C)S(=O)(=O)c1ccc(F)cc1,18,57*!,-14,14,13
CC(=O)OCC(=O)C1=CCC2C3CCC4=CC(=O)C=CC4(C)C3(F)C(OC(C)=O)CC12C (stereo unspecified),36,14,-4,21,15
C[C@@H]1CN([C@H](C)CO)C(=O)c2cc(-c3ccccc3F)cnc2O[C@@H]1CN(C)C(=O)c1ccccn1,·,-1,·,·,·
